SARS PLpro yeast = SARS-CoV PLP inhibition in yeast; S. cerevisiae expressing SARS-CoV PLpro, growth rescue; Potency, µM (highest dose often 32.9 µM), for inactives: at the highest dose activity, positive = growth rescue, usual class: activators; 0.19% of 330,000 active; AID 485353; calls by dose curve; also: potency is read from the fitted curve at half-maximal effect; 0% is about no effect; nearly all actives have a fitted effect of over 55% in size
HCMV antiviral = inhibitors of human cytomegalovirus. HFF cells, HCMV-luciferase reporter, 72 h; hits give low values. activity change, negative = inhibition, % at 57.5 µM. 4.5% of 410,000 active. AID 1259415; in the data active = activity change below about -60%; inconclusive = no clear call, values can overlap the other calls; inactive = above about -39%; also: % is scaled to controls: 0 for no effect and ±100 for the full control effect
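Human foreskin fibroblasts infected with luciferase-reporter HCMV at MOI 1 PFU/cell, compounds at two doses. Luciferase measured 72 h post infection; normalized to buffer-only basal and Salinomycin (10uM) controls.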
HCV inh = HCV inhibition. Huh7.5.1 HCVcc-Cre infection, luciferase reporter, 44 h. Potency, µM (doses to about 41.8 µM), inactives show top-dose activity change, negative = inhibition, most hits filed as inhibitors. 3.4% of 340,000 active. AID 651820; also: potency is read from the fitted curve at half-maximal effect; % is scaled to controls: 0 for no effect and ±100 for the full control effect
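Reporter virus HCVcc-Cre (~0.5 moi) infects cells exposed to compound; seeding density 1,000 cells/well with 4 h settling beforehand. Luminescence, 15 sec read, taken 44 h post-infection following a 15 min RT substrate incubation.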
Pf growth 96h = inhibits malaria parasite growth, 96 h; P. falciparum luciferase reporter growth, 96 h; 6.9% of 320,000 active; AID 504834; Potency, µM (doses to about 28.7 µM), for the others: at the top dose activity change, negative = inhibition, most hits filed as inhibitors; also: potency is read from the fitted curve at half-maximal effect; % is scaled to controls: 0 for no effect and ±100 for the full control effect
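96 h incubation, 37 C, 5% CO2, of luciferase-reporter P. falciparum-infected RBCs (2% hematocrit, 0.05% parasitemia final) with test compounds; endpoint luminescence.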
Sm TGR block = blocks Schistosoma mansoni thioredoxin glutathione reductase | 3% of 360,000 active | purified TGR, DTNB reduction, TNB absorbance 405 nm | Potency, µM (titrated, usually from 114 µM), for the others: at the highest dose activity change, negative = inhibition, most hits filed as inhibitors; also: potency is read from the fitted curve at half-maximal effect; % is scaled to controls: 0 for no effect and ±100 for the full control effect; nearly all actives have a fitted effect of over 60% in size
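TGR 20 nM + NADPH 100 uM (dispensed conc.), cpd preinc 15 min RT; start with NADPH (500 uM addition) then DTNB (15 mM addition). Kinetic TNB absorbance, 405 nm filter. Four-parameter Hill fit across titration.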
Pf growth 48h = P. falciparum growth inhibition at 48 hours (one generation); P. falciparum luciferase growth in erythrocytes, 48 h; Potency, µM (titrated, usually from 28.7 µM), without a hit: at the highest dose activity change, negative = inhibition, actives largely listed as inhibitors; 5.9% of 310,000 active; AID 504832; also: potency is read from the fitted curve at half-maximal effect; % is scaled to controls: 0 for no effect and ±100 for the full control effect
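First compound was added to culture medium, then infected red cells at 0.1% parasitemia and 2% hematocrit (final). After incubation at 37 C under 5% CO2, luciferase detection reagent was dispensed and light output recorded.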
Numbers without * were called inactive; u = inconclusive; x = no result shown; ! = repeats disagree; [ ] = dose if it differs, or a comment. This is a sample that favours compounds with a hit; in the whole collection about 15% have one here. Unless noted, calls follow the shape of the dose curve; as a rule, active = well fitted curve in the direction sought with a large enough effect; inconclusive = small, poorly fitted or top-dose-only effect, or another doubt; inactive = no such curve, though single readings can be large; an effect the other way counts as inactive or inconclusive.

SMILES | SARS PLpro yeast | HCMV antiviral | HCV inh | Pf growth 96h | Sm TGR block | Pf growth 48h
COC(=O)C[C@H]1CC[C@@H](NC(=O)Nc2c(C)noc2C)[C@@H](CO)O1 | x | -65* | x | x | x | x
Cc1sc2ncnc(-n3nnc4ccccc43)c2c1C | 0% | u | -5% | 0% | 3% | -2%
Cc1cc(N2CCOCC2)ccc1/C=C1\NC(=O)N(CC(=O)Nc2ccccc2C)C1=O | 0% | 19 | -27% | x | 2% | 29%
COc1ccc(CN(C(=O)c2cccs2)C(C(=O)NC2CCCCC2)c2ccc3ncccc3c2)cc1 (stereo unspecified) | -23% | -20 | -8% | 10µM* | -21% | u
COc1ccc(S(=O)(=O)N2CCc3ccccc32)cc1C(=O)Nc1cccnc1 | 0% | -21 | -13% | 2.9µM* | 10% | u
CN(C)S(=O)(=O)c1cccc(NC(=O)CSc2cccc3cccnc23)c1 | -2% | -101* | u | 7.4µM* | 3% | 12µM*
Cc1ccc(C(C)NC(=O)C23CC4CC(CC(C4)C2)C3)cc1 (stereo unspecified) | 0% | -13 | 9% | 0.59µM* | 26% | -33%[1.15 µM]
COc1ccc(NS(=O)(=O)c2cc(NC(=O)C(CC(C)C)NC(N)=O)ccc2N2CCOCC2)cc1 (stereo unspecified) | x | -68* | 9% | x | x | x
NC(=O)NC(=O)c1nccnc1C(=O)O | 2% | -4 | 9% | 101% | -7% | 20%
O=C(O)c1ccc(-n2c(O)c(C=C3N=c4ccccc4=N3)sc2=S)cc1 | 1% | -35 | 17% | 112% | -8% | 30%
O=C1C=CC(=O)C(C2=C3C(=O)N(CCc4ccccc4)CC(=O)N3CCC2)=C1 | -1% | -99* | u | -25% | 0.28µM* | -26%
O=[N+]([O-])c1cc(O)c2ncccc2c1 | -18% | -97* | 0.56µM* | u | -5% | u
O=C(NC1CCCC1)C(c1ccc(F)cc1)N(Cc1ccc(F)cc1)C(=O)CCl (stereo unspecified) | -20% | -67* | u | -13% | 5.6µM* | 0%
N#CC1=C(N)N2C(=C(C#N)C1c1cccc(Br)c1)Nc1ccccc12 (stereo unspecified) | -2% | -97* | u | u | -11% | 8%
CC(C)S(=O)(=O)c1oc(-c2ccc(F)cc2)nc1S(=O)(=O)c1ccccc1 | x | -97* | x | x | 0.89µM* | x
COCc1cc(=O)[nH]c(/N=C(\N)Nc2cccc(Cl)c2)n1 | 0% | -27 | u | 7% | -2% | 11%
COc1ccccc1NC(=O)C1=C(C)NC(SCC(=O)Nc2ccc(C(=O)O)cc2)=C(C#N)C1c1cccs1 (stereo unspecified) | 5% | -4 | 4% | u | 45µM* | u
CCOC(=O)N1CCN(C(=O)COC(=O)c2cc(C)ccc2C)CC1 | 0% | 11 | -2% | x | x | x
CC(=O)N1CCc2cc(S(=O)(=O)NCCC(=O)NCCc3ccccc3)ccc21 | 1% | -23 | -8% | 19% | 7% | -18%
CN1C2CCC1/C(=C\c1ccccc1F)C(=O)/C2=C/c1ccccc1F | 0% | -72* | -2% | u | 20µM* | u
Cn1c2c(c(=O)n(C)c1=O)C(C(F)(F)F)(C(F)(F)F)N=C(c1ccccc1Cl)N2 | -14% | -10 | 9% | x | -3% | -15%
CN(c1ccc(-c2csc(NC(=O)C3CC(=O)N(Cc4ccco4)C3)n2)cc1)S(C)(=O)=O (stereo unspecified) | 4% | 24 | u | u | -26% | u
CCCCCCC(=O)N(O)C1CC(=O)N(c2ccc(Cl)cc2)C1=O (stereo unspecified) | -7% | -6 | -5% | 10µM* | 0.56µM* | 4.1µM*
CC1CCc2c(sc(NC(=O)c3cccs3)c2C(=O)O)C1 (stereo unspecified) | -10% | -79* | u | 28% | -12% | 100%
CCCC(=O)NCc1nc2ccccc2n1CC(=O)c1ccccc1 | 5% | u | 11% | u | -6% | -12%
SMILES | SARS PLpro yeast | HCMV antiviral | HCV inh | Pf growth 96h | Sm TGR block | Pf growth 48h
COc1ccccc1NC(=O)c1ccccc1NC(=O)c1ccccn1 | -3% | -31 | 0% | u | -1% | -8%
COc1ccc(C2=CC(c3ccc(F)cc3)n3ncc(C(=O)Nc4ccc(C)cc4)c3N2)cc1 (stereo unspecified) | x | -88* | x | x | 27% | x
Cc1ccc2nc(-c3cccnc3)c(NC3CCCCC3)n2c1 | -12% | -2 | 1% | -8% | -22% | u
COc1ccc(N=NC2C(=O)N(c3ccccc3)N=C2C)cc1 (stereo unspecified) | 1% | 6 | u | 2.6µM* | 4% | 87%
COc1ccc(-n2nnnc2S(=O)(=O)CC(=O)N2CCCCC2)cc1 | -25% | x | u | -14% | 10µM* | x
CCOC(=O)c1c(NC(=O)COC(=O)Cc2n[nH]c(=O)c3ccccc23)sc(C(=O)NC)c1C | -1% | 3 | 4% | x | x | x
Cc1cccc2cc(CN(CC(C)C)S(=O)(=O)c3ccccc3)c(=O)[nH]c12 | -1% | -24 | u | 13µM* | 12% | u
Cc1ccc(CC(=O)Nc2ccncc2)cc1 | 0% | u | 13µM* | u | x | 40%
CCOCCCNC(=O)c1c[nH]c2ccc(OCC)cc2c1=O | -4% | -30 | -15% | -2% | -4% | 2.3µM*
COc1ccccc1C(=O)Nc1nnc(S(=O)(=O)N2CCCCC2)s1 | 5% | -73*! | 25% | 35% | -7% | -10%
Cn1cc(C(=O)C(=O)NC2CCCCC2)c2ccccc21 | 1% | 21 | u | u | 8% | 93%
Cc1ccc(C(=O)c2oc3ccccc3c2NC(=O)Cc2coc3cc(C)ccc23)cc1 | x | 4 | x | x | -2% | x
CC(=O)c1c(C)[nH]c(C(=O)Nc2cc(C)cc(C)c2)c1C | -11% | x | u | 5.9µM* | -20% | x
CCn1cc(C(=O)O)c(=O)c2cc(F)c(N/N=C/c3ccccc3[N+](=O)[O-])cc21 | -16% | -71* | 3% | 6% | -22% | 6%
CCOC(=O)N1CCN(CCC(=O)Nc2cccc(C)c2)CC1 | -9% | -31 | 7% | u | -15% | 5%
O=C(c1cccc2ccccc12)C1CCCN(C(=O)c2ccc(N3CCOCC3)cc2)C1 (stereo unspecified) | -1% | -33 | u | -1% | -22% | u
OC[C@@H](O)[C@H](O)C(/C=N/Nc1ccccc1)=N\Nc1ccccc1 | 2% | 65 | u | -17% | 20µM* | -7%
Cc1ccc(-c2noc(-c3ccc(N4CCN(C)CC4)c([N+](=O)[O-])c3)n2)cc1 | x | u | x | x | -5% | x
CCC(=O)Nc1ccc2c(c1)OCCO2 | 3% | 10 | 8% | 29% | -2% | u

Screening results: PubChem BioAssay, National Center for Advancing Translational Sciences (NCATS)
